Lassa entry inh = blocks Lassa virus binding to or entry into cells; Lassa virus pseudotype entry inhibition, cell reporter; 1.2% of 300,000 active; Potency, µM (doses to about 37.9 µM), inactives show at the highest dose activity change, negative = inhibition, usual class: inhibitors; calls by dose curve; tested in HEK293 cells; note: potency is the fitted concentration of half-maximal effect; nearly all actives have a fitted effect of over 50% in size
MARV entry inh = Marburg virus entry inhibition; Marburg virus pseudotyped entry inhibition, cell reporter; Potency, µM (titrated, usually from 37.8 µM), for inactives: at the top dose activity change, negative = inhibition, usual class: inhibitors; 1.8% of 300,000 active; calls by dose curve; tested in HEK293 cells; note: potency is the fitted concentration of half-maximal effect
HCMV inh = blocks human cytomegalovirus replication. HFF cells, HCMV-luciferase reporter, 72 h; active compounds read low. activity change, negative = inhibition, % at 57.5 µM. 4.5% of 410,000 active. AID 1259415; in the data active = activity change below about -60%; inconclusive = no clear call, values can overlap the other calls; inactive = above about -39%
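Compounds were evaluated in HFFs infected with an HCMV luciferase reporter virus (MOI 1 PFU/cell). Luciferase in lysates collected 72 h post infection served as the replication measure.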
VACV mCherry inh = vaccinia inhibition (mCherry reporter) | Vaccinia virus mCherry reporter infection, fluorescence | Potency, µM (top dose mostly 36.5 µM), inactives show at the highest dose activity change, negative = inhibition, usual class: inhibitors | 0.63% of 310,000 active | AID 720579; calls by dose curve; tested in A549 cells; note: potency is the fitted concentration of half-maximal effect; nearly all actives have a fitted effect of over 35% in size
FMDV inh = blocks foot and mouth disease virus; 1.2% of 410,000 active; Potency, µM (top dose mostly 57.9 µM), inactives show top-dose activity change, negative = inhibition, hits mostly inhibitors; FMDV antiviral cell-based qHTS; calls by dose curve; tested in HEK293T cells; note: read-out not given here; potency is the fitted concentration of half-maximal effect; nearly all actives have a fitted effect of over 45% in size
VACV Venus inh = inhibitors of vaccinia virus (Venus reporter). Vaccinia virus Venus reporter expression, fluorescence. AID 720580. Potency, µM (series often up to 36.5 µM), without a hit: top-dose activity change, negative = inhibition, most hits filed as inhibitors. 0.46% of 330,000 active; calls by dose curve; tested in A549 cells; note: potency is the fitted concentration of half-maximal effect; nearly all actives have a fitted effect of over 30% in size
Active calls of the source: *; [ ] = dose if it differs, or a comment. Shown are actives, neighbours in structure and some others; about 6.5% of the full set was active somewhere. % is set by controls: 0 for no effect and ±100 for the full control effect.

How did Cc1ccc(C2=NCC(C)n3c2c2ccc(C(F)(F)F)cc2[n+]3[O-])cc1 (stereo not given) do in these assays?
HCMV inh: 23

Results for CC[C@H]1OC(=O)C[C@@H](O)[C@H](C)[C@@H](O[C@@H]2O[C@H](C)[C@@H](O)[C@H](N(C)C)[C@H]2O)[C@@H](CCN2C[C@H](C)C[C@H](C)C2)C[C@@H](C)C(=O)/C=C/C(C)=C/[C@@H]1CO[C@@H]1O[C@H](C)[C@@H](O)[C@@H](OC)[C@H]1OC ?
VACV mCherry inh: -13%; FMDV inh: -12%; VACV Venus inh: -7%

What do the screens show for `Cc1ccc(C(=O)CSc2nnc(CNc3ccc(C)cc3C)n2Cc2ccco2)cc1`?
Lassa entry inh: 26µM*; MARV entry inh: inconclusive; HCMV inh: 17; FMDV inh: inconclusive

What do the screens show for `COc1ccccc1CCNc1ncnc2sc(C(=O)N3CCCC3)c(C)c12`?
VACV mCherry inh: -12%; FMDV inh: inconclusive; VACV Venus inh: -8%

What do the screens show for `COc1ccc2nc(N/C(N)=N/C(=S)Nc3c(C)cccc3C)nc(C)c2c1`?
Lassa entry inh: inconclusive; MARV entry inh: inconclusive; HCMV inh: -71*; FMDV inh: 22%

What do the screens show for `COc1ccc(CCNc2oc(Cc3ccccc3)nc2C#N)cc1OC`?
Lassa entry inh: -15%; MARV entry inh: inconclusive; HCMV inh: -14; VACV mCherry inh: -12%; FMDV inh: 14µM*; VACV Venus inh: -33%

How did O=C1OC(c2ccc(O)cc2)(c2ccc(O)cc2)c2ccccc21 do in these assays?
Lassa entry inh: inconclusive; MARV entry inh: inconclusive; HCMV inh: 40; VACV mCherry inh: -8%; FMDV inh: -21%; VACV Venus inh: inconclusive

Results for Nc1cc(=O)[nH]c(SCC(=O)N2CCN(S(=O)(=O)c3ccc4ccccc4c3)CC2)n1 ?
Lassa entry inh: 2%; MARV entry inh: inconclusive; HCMV inh: 4; VACV mCherry inh: 0%; FMDV inh: -7%; VACV Venus inh: 2%

Results for CC1(C)C2CCC(C2)C1(C)NC(=O)CNCC1CCCCC1 (stereo not given) ?
Lassa entry inh: -13%[46.1 µM]; MARV entry inh: 8.9µM*; HCMV inh: -25; VACV mCherry inh: inactive; FMDV inh: -13%; VACV Venus inh: -29%

How did CC1(C)CC2(C)OC(=N)C1(C#N)C2(C#N)C#N (stereo not given) do in these assays?
Lassa entry inh: inconclusive; MARV entry inh: inconclusive; HCMV inh: 26; VACV mCherry inh: inactive; FMDV inh: 22µM*; VACV Venus inh: -17%

What do the screens show for `CC[C@H](NC(=O)[C@H]1O[C@@H](n2cnc3c(=O)[nH]c(N)nc32)[C@H](O)[C@@H]1O)c1ccccc1`?
HCMV inh: -23

How did CCOC(=O)C(=O)C1=C(N2CCOCC2)/C(=C\c2cccc([N+](=O)[O-])c2)CC1 do in these assays?
Lassa entry inh: 16%; MARV entry inh: 21%; HCMV inh: -72*; VACV mCherry inh: inactive; FMDV inh: -15%; VACV Venus inh: -14%

Results for Clc1ccccc1NC1=NCCCS1 ?
Lassa entry inh: 2%; MARV entry inh: 2%[46.1 µM]; HCMV inh: inconclusive; VACV mCherry inh: -22%; FMDV inh: 9%; VACV Venus inh: -3%

What do the screens show for `COCCn1c(-c2ccc(OC)cc2)cnc1SCC(=O)Nc1cc(C)on1`?
Lassa entry inh: -11%; MARV entry inh: inconclusive; HCMV inh: -86*; VACV mCherry inh: -9%; FMDV inh: inconclusive; VACV Venus inh: -30%

What do the screens show for `O=C(NCCn1cc(SCc2ccc(C(F)(F)F)cc2)c2ccccc21)c1ccccc1F`?
Lassa entry inh: -2%[46.1 µM]; MARV entry inh: -23%[46.1 µM]; HCMV inh: -14; VACV mCherry inh: -5%; FMDV inh: inconclusive; VACV Venus inh: -13%

Results for O=C(CCS(=O)(=O)c1cc2c(cc1Cl)NC(=O)CO2)NCCc1ccc(Cl)cc1 ?
Lassa entry inh: -5%[46.1 µM]; HCMV inh: 12; VACV mCherry inh: -4%; FMDV inh: -23%; VACV Venus inh: 0%

Results for O=C(Nc1cccc(S(=O)(=O)N2CCCC2)c1)c1ccc2c(=O)n3c(nc2c1)CCCCC3 ?
Lassa entry inh: 21µM*; MARV entry inh: inconclusive; HCMV inh: -66*; VACV mCherry inh: inconclusive; FMDV inh: 13µM*; VACV Venus inh: inconclusive

Results for CCCc1cc(=O)[nH]c(/N=C(\N)Nc2ccccc2)n1 ?
Lassa entry inh: 3%; MARV entry inh: 12%; HCMV inh: -7; FMDV inh: 22%

Results for Cc1cccc(N2CCN(c3ccc4cc(S(=O)(=O)N5CCC(C)CC5)ccc4n3)CC2)c1C ?
Lassa entry inh: inconclusive; HCMV inh: 21; VACV mCherry inh: -10%; FMDV inh: -22%; VACV Venus inh: -2%

How did CN1CCN(c2cc(-c3ccccc3)nc3cc(-c4ccc(F)cc4)nn23)CC1 do in these assays?
Lassa entry inh: inconclusive; MARV entry inh: inconclusive; HCMV inh: -30; FMDV inh: -28%; VACV Venus inh: -17%

What do the screens show for `COc1ccc(Nc2nnc(-c3ccc4c(c3)OCO4)o2)cc1`?
HCMV inh: 121

How did Cc1ccc(C)c(OCC(O)CN2CCC(Cc3ccccc3)CC2)c1 (stereo not given) do in these assays?
HCMV inh: -111*; FMDV inh: inconclusive

How did COc1ccc(C(C)C)cc1S(=O)(=O)n1ccnc1C do in these assays?
Lassa entry inh: 1%; MARV entry inh: 2%; HCMV inh: -103*; VACV mCherry inh: -4%; FMDV inh: 69%; VACV Venus inh: -21%

Results for CSc1ccc(C2=CC(=O)C[C@H](c3ccc4c(c3)OCO4)C2)cc1 ?
HCMV inh: -64*; VACV mCherry inh: inactive; FMDV inh: -2%; VACV Venus inh: -14%

How did Cc1ccc(S(=O)(=O)N2CCN(Cc3ccccc3)CC2)cc1 do in these assays?
MARV entry inh: 2%; HCMV inh: -60*; FMDV inh: -27%

Results for Cc1ccc(-c2cc3c(N4CCN(c5cc(C)ccc5C)CC4)nccn3n2)cc1 ?
Lassa entry inh: inconclusive; MARV entry inh: inconclusive; HCMV inh: 20; VACV mCherry inh: -8%; FMDV inh: -20%; VACV Venus inh: -7%

How did COc1ccc(NC(=O)Cc2c(SC)c3ccccc3n2Cc2ccccc2)cc1 do in these assays?
Lassa entry inh: -25%; MARV entry inh: inconclusive; HCMV inh: -87*; VACV mCherry inh: -15%; FMDV inh: -22%; VACV Venus inh: inconclusive

What do the screens show for `COc1ccc(NC(=O)CSC2=Nc3ccccc3C3=NC(CCC(=O)NCc4cccs4)C(=O)N23)cc1` (stereo not given)?
Lassa entry inh: 5%[46.1 µM]; HCMV inh: -73*; VACV mCherry inh: -26%; FMDV inh: -27%; VACV Venus inh: -20%

What do the screens show for `Cc1ccc(OCCOc2cccc(C=C3C(=O)NC(=O)NC3=O)c2)c(C)c1`?
Lassa entry inh: inconclusive; MARV entry inh: inconclusive; HCMV inh: 153; VACV mCherry inh: -12%; FMDV inh: 14µM*; VACV Venus inh: -9%

Results for Cc1cccc(N2CCN(c3c4c(nc5nncn35)CCC4)CC2)c1C ?
Lassa entry inh: 17%[46.1 µM]; MARV entry inh: -6%[46.1 µM]; HCMV inh: inconclusive; VACV mCherry inh: -11%; FMDV inh: -13%; VACV Venus inh: -8%

Assay outcomes (PubChem BioAssay)
